Hits are enriched below; roughly 1.8% of the tested compounds scored in any of these assays.
Mtb hypoxia inh: PubChem AID 1159583 | fluorescence inhibition, % (test concentration not listed) | actives 0.1% (n = 300,000) | M. tuberculosis hypoxia-regulated fluorescent reporter, fluorescence; in the data active means fluorescence inhibition mostly above about 23%, no sharp cut-off; inactive means mostly below about 17%
PriA SSB inh: inhibitors of Klebsiella pneumoniae PriA binding to SSB C-terminal tail, primary screen, biochemical, AlphaScreen | AlphaScreen SSBct-PriA binding, biotinylated peptide | inhibition, % at 33 µM | actives 0.6% (n = 430,000) | AID 1272365, 2023; in the data active means inhibition mostly above about 37%, no sharp cut-off; inactive means mostly below about 20%;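 further: plate controls were negative control peptide for no effect and reference peptide for full effect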
ugtP null kill: growth inhibition of ugtP-null S. aureus, primary screen, RN4220 ugtP deletion, OD600 | 16 h | actives 0.54% (n = 330,000) | growth inhibition, % (no concentration beside the values); in the data active means growth inhibition above about 68%;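 further: plate controls were untreated wells for no effect and antibiotic for full effect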
Sa RN4220 lethal: growth inhibition of S. aureus RN4220, primary screen, OD600 | actives 0.33% (n = 330,000) | 16 h | inhibition, % (no concentration beside the values); in the data active means inhibition above about 85%;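 further: plate controls were untreated cells for no effect and reference antibiotic for full effect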
DUSP3 inh: VHR1 phosphatase inhibitors, primary screen, biochemical, absorbance, uHTS. Dual specificity protein phosphatase 3 (Homo sapiens), P51452. inhibition, % at 13.3 µM. actives 0.52% (n = 290,000). recombinant VHR phosphatase, pNPP absorbance; in the data active means inhibition above about 50%
Target sequence (P51452 whole entry, looked up): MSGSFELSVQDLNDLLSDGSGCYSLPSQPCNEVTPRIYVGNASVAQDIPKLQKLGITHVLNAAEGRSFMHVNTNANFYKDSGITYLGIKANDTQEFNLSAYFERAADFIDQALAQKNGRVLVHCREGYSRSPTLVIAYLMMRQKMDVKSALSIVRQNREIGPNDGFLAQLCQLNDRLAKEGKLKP
PfHsp40 rescue: rescue of yeast from PfHsp40 toxicity, primary screen, S. cerevisiae, ATP luminescence; S. cerevisiae expressing PfHsp40, growth rescue; growth rescue, % at 12.5 µM; actives 0.68% (n = 340,000); AID 504582, 2011; in the data active means growth rescue above about 28%, passing the limit was not always enough;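 further: yeast W303a lacking pdr1 and pdr3 grown in galactose medium; growth measured after three days at 30 °C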
* = called active by the depositor; i = inactive; / = no result shown.

SMILES	Mtb hypoxia inh	PriA SSB inh	ugtP null kill	Sa RN4220 lethal	DUSP3 inh	PfHsp40 rescue
COc1ccc(SCC2CCN(C(=O)c3cccc(N(C)C)c3)CC2)cc1	/	42*	/	/	/	/
Cc1cc(C)n(CC(=O)N2CCCC(C(=O)c3cccc(OC(C)C)c3)C2)n1 (stereo unspecified)	9	-4	0	1	52*	0
CCn1c(=N)c(S(=O)(=O)c2ccc(C)cc2)cc2c(=O)n3ccccc3nc21	12	/	6	6	52*	/
O=C(CSCc1ccccc1)Nc1ccccc1-c1cn2ccsc2n1	/	3	/	/	/	/
O=C(C[n+]1cc(Br)cc2ccccc21)c1ccccc1	12	8	9	-4	8	49*
O=C(NCc1ccccc1)c1ccc(CS(=O)(=O)Cc2ccc(F)cc2)o1	-5	-8	6	2	60*	2
CCC(C)C1CN(C(C)CN2CCCC2CN2C(N)=NCC2CC(C)C)C(=N)N1CCc1ccc(Cl)c(Cl)c1 (stereo unspecified)	/	/	99*	101*	/	/
CC1CCC(C(C)C)C(OC(=O)Cn2c(-c3ccc(Br)cc3)[n+](C)c3ccccc32)C1 (stereo unspecified)	/	10	100*	100*	17	0
CCN(CC)CCCNc1nc2cc(OC)c(OC)cc2c2nc(-c3cccnc3)nn12	39*	5	51	5	-4	-1
O=C(NCc1ccccn1)C(=O)NCC1OCCN1S(=O)(=O)c1cccs1 (stereo unspecified)	/	-1	/	/	/	/
CC(=NNC(=O)c1ccc(O)cc1)c1ccc(N2CCOCC2)cc1	3	-3	-4	5	/	/
CC1CC(C)C(=NNC(N)=O)C(C(O)CC2CCC(=O)NC2=O)C1 (stereo unspecified)	16	1	9	2	/	33*
Cn1c(C(=O)c2ccccc2)nc2ccccc21	1	-16	-1	3	6	0
CNC(=O)CSc1nnc(-c2ccncc2)n1Cc1ccccc1	13	0	4	4	19	0
CC(=O)Nc1ccc(C23CC4CC(CC(C4)C2)C3)cc1	4	-6	2	1	40	11
O=C1c2ccccc2C(=O)N1CCCCN(C(=O)c1cccc([N+](=O)[O-])c1)c1ccc(Cl)cc1	4	-8	1	1	36	1
Nc1ccc(N=Nc2ccccc2)c(N)n1	11	56*	-4	5	9	6
Cc1ccc(Cn2nnc3c(=O)[nH]c(C4CCCN(S(=O)(=O)c5ccccc5)C4)nc32)cc1 (stereo unspecified)	10	-6	10	10	51*	4
COc1ccc(OCC(=O)N/N=C/c2cccc3cccnc23)cc1	/	/	/	/	14	0
Cc1ccc(S(=O)(=O)N=S(CC2CC2(Cl)Cl)c2ccccc2)cc1 (stereo unspecified)	/	-1	/	/	/	/
CCOc1ccc(CCNc2nc3c(-c4cccc(F)c4)nnn3c3ccccc23)cc1OCC	/	-11	/	/	/	/
CCCN(CCC)S(=O)(=O)c1ccc(C(=O)Nc2nnc(-c3cccc(OC)c3)o2)cc1	-5	-7	100*	99*	29	-2
OCc1c[nH]c(=S)n1Cc1ccc(F)cc1	/	4	/	/	/	/
COc1ccc(Br)cc1/C=N/n1c(C)nc2ccccc2c1=O	/	/	/	/	58*	-1
O=C(CCC1CCCC1)c1c(O)c2ccccc2oc1=O	1	-4	100*	100*	-1	1
SMILES	Mtb hypoxia inh	PriA SSB inh	ugtP null kill	Sa RN4220 lethal	DUSP3 inh	PfHsp40 rescue
C(=Nc1ccc(N2CCOCC2)cc1)c1c[nH]c2ccccc12	16	17	0	3	23	-1
Cc1cc(C)cc(OCC(=O)N2N=C(C(F)(F)F)CC2(O)C(C)(C)C)c1 (stereo unspecified)	/	49*	-11	-2	-10	-1
NC1=NC2(CCCCC2)N(c2ccc(F)cc2)C(N)=N1	1	-6	9	8	53*	-1
CCOC(=O)N1CCN(S(=O)(=O)c2ccc(C(=O)Nc3nc(C)c(C(C)=O)s3)cc2)CC1	/	-4	/	/	/	/
COc1ccc(Br)c(C(=O)NCCn2nc(C)cc2C)c1	/	-12	/	/	/	/
COc1cccc(C(=O)NC(=S)Nc2ccccc2N2CCCC2)c1	13	10	91*	-3	35	0
O=[N+]([O-])c1ccc(/C=[N+](\[O-])CCO)o1	/	/	/	/	53*	0
O=C(NCc1ccccc1C(F)(F)F)C1CCN(c2cc(Oc3ccccc3)ncn2)CC1	/	-6	/	/	/	/
COc1ccc(N2CC(C(=O)NN=Cc3cc([N+](=O)[O-])ccc3O)CC2=O)cc1 (stereo unspecified)	9	1	77	90*	/	/
CCOC(=O)C(NCc1ccccn1)(NC(=O)c1cccnc1)C(F)(F)F (stereo unspecified)	/	51*	-17	13	13	-2
O=C(Cc1ccc(-c2ccccc2)cc1)N1CCOCC1	/	-16	11	1	7	0
Cc1csc2nc(CNS(=O)(=O)c3ccc4c(c3)OCCO4)cn12	-4	-17	24	30	16	63*
CC1(C)S[C@@H]2[C@H](NC(=O)[C@H](C(=O)O)c3ccsc3)C(=O)N2[C@H]1C(=O)O	/	/	/	/	16	/
CCOC(=O)C(Nc1ccc2ccccc2c1)C(=O)OCC	5	58*	9	8	-4	0
O=C(COC(=O)c1ccc([N+](=O)[O-])o1)Nc1ccc(F)cc1	35*	4	6	11	/	-2
Nc1nc2c(s1)CN(Cc1ccccc1)CC2	/	-4	/	/	/	/
O=C(NCCNc1ccc(-n2cccc2)nn1)c1ccccc1C(F)(F)F	/	-3	/	/	/	/
CCCN1CCCc2cc(CCNS(=O)(=O)c3ccc(C)c(C)c3)ccc21	/	61*	/	/	/	/
O=C(NCC(O)(c1cccs1)C1CC1)c1ccc2ncsc2c1 (stereo unspecified)	/	-5	/	/	/	/
CC(=O)N1CCC(CN2CCCC2)CC1	/	38*	/	/	/	/
O=C(CNC(=O)c1ccccc1C(F)(F)F)N/N=C\c1ccc(Br)cc1	/	-4	/	/	/	/
CCOc1cccc(/C=C/c2ccc3cccc(O)c3n2)c1O	4	2	2	8	/	2
CCC(=O)N1CCCc2ccc(NS(C)(=O)=O)cc21	/	-11	/	/	/	/
CCNC(=S)N=Nc1c(O)[nH]c2ccc([N+](=O)[O-])cc12	3	-2	6	7	23	0
CCn1c(C2CCN(C(=O)Nc3ccccc3Cl)CC2)nn(CCOC)c1=O	/	-16	/	/	/	/
SMILES	Mtb hypoxia inh	PriA SSB inh	ugtP null kill	Sa RN4220 lethal	DUSP3 inh	PfHsp40 rescue
Cc1cc(C)c(S(=O)(=O)N2CCN(c3ccccn3)CC2)c(C)c1	12	-13	8	4	/	53*
COc1cccc(C(=O)N(CN2CCCC2=O)c2ccc(C)cc2)c1	/	-12	/	/	/	/
CCc1ccc(OCc2ccc(C(=O)NCc3ccccn3)o2)cc1	-1	-7	20	21	-4	0
Cc1cc2ccccn2c1C(=O)c1cc([N+](=O)[O-])cc([N+](=O)[O-])c1	-2	49*	3	-2	17	-1
Cc1c(N=Cc2cc(Br)cc(Br)c2O)cccc1C(=O)O	1	-8	6	30	7	59*
CC(=NNc1ccc([N+](=O)[O-])cc1)c1c[nH]c2ccccc12	9	40*	-25	-6	/	/

Source: PubChem
